Experimental data: PubChem BioAssay AID624330 (Southern Research Specialized Biocontainment Screening …, 2012)
The campaign covered roughly 340,000 compounds. About 2,100 (0.62%) were called active.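 Rule for the calls: active = first-screen hits whose inhibition reached a set limit at any dose in the follow-up dose series; inconclusive = inhibition above the set first-screen limit but never retested; inactive = the rest.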 The list is a sample of the results. Entries with a potency or affinity are not part of this list.

Biological target: Rac GTPase-activating protein 1 (Homo sapiens) (UniProt Q9H0H5)
Sequence (Q9H0H5 whole entry, looked up): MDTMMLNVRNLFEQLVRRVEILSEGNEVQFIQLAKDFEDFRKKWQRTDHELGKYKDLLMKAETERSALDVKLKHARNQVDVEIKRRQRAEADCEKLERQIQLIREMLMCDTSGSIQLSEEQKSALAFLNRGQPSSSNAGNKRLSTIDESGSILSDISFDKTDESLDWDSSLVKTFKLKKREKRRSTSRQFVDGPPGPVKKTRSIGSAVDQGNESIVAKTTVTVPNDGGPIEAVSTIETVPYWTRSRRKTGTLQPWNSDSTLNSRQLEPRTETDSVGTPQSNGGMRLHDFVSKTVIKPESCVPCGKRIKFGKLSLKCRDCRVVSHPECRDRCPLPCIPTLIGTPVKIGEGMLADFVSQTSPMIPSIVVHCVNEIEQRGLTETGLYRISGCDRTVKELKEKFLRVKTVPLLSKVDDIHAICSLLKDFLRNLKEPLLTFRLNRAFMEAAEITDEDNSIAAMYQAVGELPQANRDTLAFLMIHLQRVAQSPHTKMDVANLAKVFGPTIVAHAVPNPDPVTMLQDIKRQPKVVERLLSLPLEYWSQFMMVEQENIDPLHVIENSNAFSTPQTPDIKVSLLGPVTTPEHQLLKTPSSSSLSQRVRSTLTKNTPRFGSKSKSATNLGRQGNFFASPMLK
Experiment: MgcRacGAP GTPase-activating activity inhibitors, confirmation, biochemical, ADP Hunter fluorescence, primary and confirmatory (AID 624330);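 note: fluorescence reports GDP produced by GAP-driven GTP hydrolysis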
Details: MgcRacGAP-stimulated Rac1 GTP hydrolysis, at 30 µM, stronger effect = higher value, GST-tagged Rac1 F28L mutant substrate

inhibition, inactive:
O=C(NCCN1C(=O)S/C(=C\c2ccccc2F)C1=O)C1CCCN1C(=O)c1cccs1 (centres undefined) -14.1%
Cc1ccccc1OCC(=O)N/N=C/c1cn(Cc2ccccc2)c2ccccc12 3.64%
Cc1ccc2nc(-c3ccc(N4C(=N)SC5CS(=O)(=O)CC54)cc3)sc2c1 (centres undefined) 9.19%
CCOc1ccc(C(=O)N2CCC(C(=O)c3ccc4c(c3)OCCO4)CC2)cc1 -2.21%
COc1ccc(/C=C2\CCCC(C(=O)C(F)(F)F)=C2O)cc1 4.33%
Cc1ccc(S(=O)(=O)Nc2ccc(S(=O)(=O)N3CCOCC3)cc2)cc1 0.84%
CC1CCc2sc(C(=O)NCCCn3ccnc3)cc2C1 (centres undefined) 5.91%
O=C(c1cc2c(=O)n3ccccc3nc2s1)N1CCN(Cc2ccccc2)CC1 4.57%
CCC(C)C1=CC(=Nc2c(C)n(C)n(-c3ccccc3)c2=O)C=C(C(C)CC)C1=O (centres undefined) 9.72%
Cc1c(N=Cc2nc3ccccc3[nH]2)c(=O)n(-c2ccccc2)n1C 17.9%
Cc1c(-n2c(=S)[nH]c3ccccc3c2=O)c(=O)n(-c2ccccc2)n1C 4.22%
Cc1c(N(C)C)c(=O)n(-c2ccccc2)n1C 3.4%
CC1=CC(=Nc2c(C)n(C)n(-c3ccccc3)c2=O)C=C(C)C1=O -4.18%
Cc1c(C(c2ccc(N(C)C)cc2)c2c(C)n(C)n(-c3ccccc3)c2=O)c(=O)n(-c2ccccc2)n1C -5.89%
O=NNc1nc2ccccc2n1Cc1ccccc1 7.61%
CCOC(=O)C(NC(=O)Nc1ccc(F)cc1F)(Oc1ccc(F)cc1)C(F)(F)F (centres undefined) 7.05%
Cc1cc(NS(C)(=O)=O)c(=O)n(Cc2c(F)cccc2Cl)c1 -0.27%
C=CCSc1nc2sc(C)c(C)c2c(=O)n1N 2.09%
CCc1cc(Cn2nc(-c3ccccc3)cc2C(=O)NCC2CC2)on1 12%
COc1cc2c(cc1OC)C(c1cccs1)N(C(=O)c1cccc(S(=O)(=O)N(C)C)c1)CC2 (centres undefined) 5.21%
CCOc1ccc(S(=O)(=O)N2CCN(C(=O)CCOc3ccccc3C)CC2)cc1 3.82%
CCOc1ccc(NC(=O)COc2cccc3c2CCN(Cc2cccnc2)C3=O)cc1 0.41%
O=C1CC2(CCN(C(=O)c3cccc(Br)c3)CC2)Oc2ccccc21 3.6%
COc1cc2[nH]c(=S)nc(NCCC(C)C)c2cc1OC 20.9%
COc1cc2nc(Nc3ccc(F)cc3)nc(N)c2cc1OC 6.17%
COc1ccc(CCNc2nc(=S)[nH]c3cc(OC)c(OC)cc23)cc1OC 39.9%
COc1ccc(C(=O)Nc2nc3cc(OC)c(OC)cc3c(=O)[nH]2)cc1 14.9%
CSc1nc2c([nH]1)c(=S)n(C)c(=O)n2C 8.34%
COC(=O)C(CC(C)C)NC(=O)CNC(=O)c1ccccc1C (centres undefined) 7.16%
COc1ccccc1N1CCN(C(=O)c2cccc(N3C(=O)C4C5C=CC(C5)C4C3=O)c2)CC1 (centres undefined) 9.14%
COc1ccc(C2C(=O)NN=C2C)cc1 (centres undefined) 22.1%
CC1=NNC(=O)C1Oc1ccccc1 (centres undefined) 10.8%
Cn1c(N)c(C(=O)COC(=O)/C=C/c2ccccc2)c(=O)n(C)c1=O 1.47%
Cc1cnc(NC(=O)CN2CCN(c3ccccn3)CC2)s1 2.02%
CCOc1ccccc1N1CCN(CC(=O)Nc2ncc(C)s2)CC1 5.5%
c1ccc(COc2ncnc3c2ncn3CCCNCC2CCCO2)cc1 (centres undefined) 7.05%
Brc1ccccc1OCCCN1CCOCC1 14.8%
COc1ccccc1OCCCCN1CCCCC1 3.62%
COc1ccccc1OCCCCCCN1CCN(C)CC1 -3.02%
Brc1ccccc1OCCN1CCOCC1 17.5%
COc1cc(C)ccc1OCCOCCOc1c(C)cc(C)cc1Br 3.98%
CCn1c(COc2ccc(=O)n(-c3ccccc3)n2)nnc1SCc1ccccc1C -2.27%
O=C(c1noc2c1CCCCC2)N1CCOCC1 1.03%
CC(C)CC(OC(=O)c1nsc(Cl)c1Cl)C(=O)NCC1CCCO1 (centres undefined) 5.99%
Cc1ccc(S(=O)(=O)N2CCN(c3c([N+](=O)[O-])cc(C(F)(F)F)cc3[N+](=O)[O-])CC2)cc1 6.82%
O=C(Nc1ccc2c(c1)OCO2)C1CCCCC1 6.05%
O=C(NC1CCCCCCC1)c1ccc2c(c1)OCO2 4.04%
CC(C)COC(=O)Cc1c(O)c2ccccc2[nH]c1=O 1.69%
CN1CCCN(C(=O)c2cccc(Cl)c2)CC1 3.23%
O=C(c1cccnc1)N1CCN(C(=O)c2cccc(Cl)c2)CC1 -2.27%
CC(C)CC(CO)N1CCN(C(=O)c2cccc(Cl)c2)CCC1=O (centres undefined) 2.07%
CCOC(=O)C1CCN(C(=O)c2cccc(Cl)c2)CC1 6.23%
COc1ccc(N2C(=O)CC(N3CCN(c4ccc(S(C)(=O)=O)cc4)CC3)C2=O)cc1 (centres undefined) -1.2%
CN(C)c1ccc(P(=O)(OCc2ccccc2)C(O)c2ccccc2F)cc1 (centres undefined) 0.52%
O=C(Nc1ccc(F)cc1)Nc1nnc(COc2ccccc2F)s1 10.4%
CCOc1cc(S(=O)(=O)NCc2cccs2)ccc1Cl 8.13%
CC(=O)NC1=NC(=O)CS1 2.93%
CN(C1=NC(=O)CS1)c1ccc(O)cc1 9.21%
COc1ccc(S(=O)(=O)N2CCC(N3CCCC3)CC2)cc1 21%
Cc1ccc2oc(=O)n(CCOc3ccccc3C)c2c1 0.34%
O=C(O)c1ccccc1SC1CC(=O)N(c2ccc3c(c2)OCO3)C1=O (centres undefined) -5.78%
O=C(O)c1ccccc1-c1ccc(/C=C2\SC(=O)N(c3ccccc3)C2=O)o1 6.66%
Cc1c(C(=O)O)cccc1-c1ccc(/C=C2/NC(=O)N(c3ccccc3)C2=O)o1 -7.26%
N=C1S/C(=C\c2ccc(-c3ccccc3C(=O)O)o2)C(=O)N1c1ccc2c(c1)OCO2 19.7%
